Compound activity as filed in PubChem.
Nrf2 ARE act – Nrf2 pathway activation | Potency, µM (top dose mostly 46.1 µM), inactives show at the highest dose activation, hits mostly activators | 0.31% of 410,000 active | AREc32 ARE-luciferase reporter (MCF7-derived line), luminescence, 24 h; also: % of control where 0% means no effect; nearly all actives have a fitted effect of over 65% in size
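Reporter line AREc32 (ARE-Fluc), seeded overnight in OPTI-MEM with 5% FBS; compound pin-transferred, 24 hr at 37 deg C, 5% CO2; luminescent read-out.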
Nrf2 inh – Nrf2 pathway inhibition; A549 ARE-Fluc reporter, luciferase luminescence, 18-24 h; Potency, µM (doses to about 46 µM), for inactives: at the top dose activity change, negative = inhibition, hits mostly inhibitors; 2.1% of 360,000 active; also: % is scaled to controls: 0 for no effect and ±100 for the full control effect; nearly all actives have a fitted effect of over 60% in size
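A549 ARE_Fluc cells, 5000/well, 5% FBS OPTI-MEM; compounds in dose-response, 18-24 h at 37 °C/5% CO2; CellTiter-Fluor viability read (Ex 405/Em 525), then BugLite luciferase luminescence = Nrf2 activity.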
TGFb inhibitor – inhibitors of TGF-b signaling; HepG2 CAGA-GFP TGF-b/SMAD3 reporter, GFP fluorescence, 18 h; TGF-beta stimulated, 500 pg/mL final; Potency, µM (series often up to 46.1 µM), without a hit: at the highest dose activity, negative = inhibition, actives largely listed as inhibitors; 1.2% of 410,000 active; also: % is scaled to controls: 0 for no effect and ±100 for the full control effect; nearly all actives have a fitted effect of over 65% in size
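Inhibition of TGF-beta-driven CAGA-GFP reporter expression in HEPG2 cells is measured by cellular GFP fluorescence after 18 h stimulation with 500 pg/mL recombinant TGF-beta in 1% FBS medium at 37 degrees C.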
A549 tox – kills or reduces viability of A549 cells in Nrf2 counter-screen. A549 ARE-Fluc cells, CellTiter-Fluor viability, 18-24 h. Potency, µM (series often up to 46 µM), for inactives: at the top dose activity change, negative = cytotoxicity, usual class: inhibitors. 0.16% of 390,000 active. AID 504648; also: % is scaled to controls: 0 for no effect and ±100 for the full control effect
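Cytotoxicity counterscreen: CellTiter-Fluor fluorescence was measured in A549 ARE_Fluc cells after 18-24 h of compound exposure in a concentration series. The subsequent BugLite luminescent read reports ARE-luciferase activity.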
HepG2 tox – HepG2 cytotoxicity, counter-screen for TGF-b inhibitors. HepG2 CAGA-GFP viability, ATP luminescence, 18 h. Potency, µM (series often up to 46.1 µM), without a hit: at the highest dose activity change, negative = cytotoxicity, actives largely listed as cytotoxic. 0.76% of 410,000 active
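CellTiter-Glo luminescence gave cytotoxicity after 18 hours at 37 degrees C. The cells were HepG2 CAGA-GFP in 1% FBS DMEM, stimulated with 500 pg/mL TGF-beta after compound addition. %Activity was normalised to no-cell wells (complete cell-killing) and DMSO (no toxicity), and curves were fitted and classified.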
* marks the source's active call; other numbers are inactive results; ? = inconclusive; nt = no result shown; [ ] = remark or other dose. Most compounds without a hit are left out; they make up all but 3.6% or so of the library. Calls follow the shape of the dose curve; as a rule, active = well fitted curve in the direction sought with a large enough effect; inconclusive = small, poorly fitted or top-dose-only effect, or another doubt; inactive = no such curve, though single readings can be large; an effect the other way counts as inactive or inconclusive. Potency is read from the fitted curve at half-maximal effect.

SMILES	Nrf2 ARE act	Nrf2 inh	TGFb inhibitor	A549 tox	HepG2 tox
FC(F)(F)c1ccccc1NC(=S)N1CCc2ccccc2C1	0%	?	-27%	0%	15%
Cc1ccccc1NS(=O)(=O)c1cc(OCC(N)=O)c(C)cc1Cl	0%	-13%	1%	0%	-7%
Cc1ccc(C(=O)c2coc3cc([N+](=O)[O-])c(O)c([N+](=O)[O-])c23)cc1	7%	?	-41%	21µM*	-7%
O=S(=O)(c1cccc(-c2nnc(SCc3nc4ccccc4s3)o2)c1)N1CCOCC1	14µM*	?	-9%	7%	0%
Cc1ccc(S(=O)(=O)c2nc(Nc3ccccc3C#N)sc2Cl)cc1	-1%	5%	0%	0%	-7%
O=C(Nc1ccc(F)cc1)c1cccnc1Oc1ccccc1	-1%	4%	0%	-1%	3%
Cc1cc(CNc2ncnc3ccc(-c4ccc5c(c4)OCO5)cc23)c(C)o1	nt	?	nt	4%	nt
COc1ccccc1CNCc1ccc2c(c1)OCO2	-1%	nt	-18%	nt	-16%
CCOc1ccc(NC(=O)c2ccc(NC(=S)NC3CCCCC3)cc2)cc1	8%	12%	?	-11%	18µM*
O=C(Nc1nc2ccccc2n1CCN1CCOCC1)c1ccc(COc2ccccc2Br)o1	3%	13µM*	-3%	-16%	-30%
N#Cc1cccc(NS(=O)(=O)c2ccccc2Cl)c1	-1%	-23%	-8%	-9%	-9%
CCN1CCN(C(=O)Cn2ncc3c4ccccc4n(Cc4c(C)cc(C)cc4C)c3c2=O)CC1	8%	-1%	16µM*	-8%	-96%
CC(C)(C)C(=O)Nc1ccc(Sc2ccc([N+](=O)[O-])cc2)cc1	5%	16µM*	?	1%	-11%
Cc1cc(=O)oc2cc(OCc3ccc(C(=O)N4CCN(c5ccc([N+](=O)[O-])cc5)CC4)cc3)ccc12	-2%	-30%	-6%	-10%	-6%
CCC(CC)C(=O)Nc1cc(C)c2c(=O)oc3ccccc3c2n1	?	?	-22%	5%	1%
CCNC(=S)NNC(=O)c1ccccc1Cl	0%	1%	10%	1%	13%
Cc1c(C#N)c(O)n(CCO)c(=O)c1N=Nc1ccc(S(N)(=O)=O)cc1	0%	-18%	8%	15µM*	-2%
Cc1ccc(NC(=O)CCCCCN2C(=O)[C@@H]3Cc4ccccc4CN3C2=O)c(Cl)c1	0%	23µM*	?	-21%	-22%
C=CC[n+]1c(-c2ccc(Cl)cc2Cl)csc1Nc1ccc(NC(C)=O)cc1	-2%	12µM*	?	-15%	22µM*
O=C1c2cccc(NCCCNCCO)c2C(=O)c2cccc(NCCCNCCO)c21	-1%	?	16µM*	18µM*	-65%
O=C(C1CCCCC1)N1C[C@H](n2cc(-c3ccc(F)cc3)nn2)[C@@H](O)C[C@@H]1c1ccc(Cl)cc1	-3%	nt	?	nt	-45%
O=C(N/N=C(\Cc1ncc[nH]1)c1ccccc1)c1ccncc1	2%	-15%	-17%	1%	-9%
Clc1ccc(-c2nc(-c3cnccn3)no2)cc1	4%	?	1%	0%	-16%
CCN1CCN(Cc2ccc(NC(=O)c3ccc(C)c(NC(=O)c4csc(-c5ccncc5)n4)c3)cc2C(F)(F)F)CC1	-4%	8%	?	?	16µM*
Cc1c(Cl)cccc1NC(CC(=O)c1ccccc1)C(=O)O (stereo unspecified)	16µM*	7%	-15%	-3%	1%
SMILES	Nrf2 ARE act	Nrf2 inh	TGFb inhibitor	A549 tox	HepG2 tox
O=C(Nc1cccc(S(=O)(=O)Nc2ccc(Cl)cc2)c1)c1cc2c(s1)CCCC2	8%	23µM*	?	?	-82%
O=C(N/N=C/c1cccc(Oc2ccc([N+](=O)[O-])cc2[N+](=O)[O-])c1)c1cncc(Br)c1	?	13µM*	-4%	?	-25%
Cc1cc(Br)cn2c(Cc3ccsc3)c(-c3ccco3)nc12	7.1µM*	nt	6.3µM*	nt	16µM*
O=S(=O)(c1ccccc1F)N1CCN(Cc2cc3c(cc2O)OCO3)CC1	4%	-7%	-27%	3%	4µM*
Cc1nn(-c2ccccc2)c(N2CCCC2)c1/C=N/Nc1ccc(S(=O)(=O)Nc2ccccc2)cc1[N+](=O)[O-]	0%	8.2µM*	-1%	?	-8%
CCCCCCCn1c(=O)c(C(=O)OC)c(N)c2ccccc21	3%	?	13µM*	-12%	-12%
Clc1ccsc1-c1ccc2ccccc2n1	10µM*	?	3%	-3%	5%
CCCC(=O)N1CC(=O)Nc2ccc(Cl)cc2C1c1ccc(F)cc1 (stereo unspecified)	4%	0%[9.27 µM]	0%	0%	0%
O=C(COc1ccccc1[N+](=O)[O-])N/N=C/c1ccccn1	11µM*	4%	-4%	-8%	-23%
Cc1cc(C)c(Cn2c(C(O)c3ccccc3)nc3ccccc32)c(C)c1 (stereo unspecified)	4%	30%	16µM*	-17%	-39%
NS(=O)(=O)c1ccc(N=Nc2ccc(O)c3ncccc23)cc1	-1%	2%	8.9µM*	-26%	6.3µM*
O=C(CSc1ccc(F)cc1)N1CCC(c2nc3ccccc3s2)CC1	4%	18µM*	?	-10%	-34%
OC[C@H]1O[C@@H](n2cnc3c(NCc4ccco4)ncnc32)[C@H](O)[C@@H]1O	?	8.2µM*	?	?	-65%
CC(C)Cc1ccc(CN2CCCC(NC(=O)CCN3CCCCC3=O)C2)cc1 (stereo unspecified)	-2%	3%	0%	7%	2%
COCc1nnc(NC(=O)c2ccc(S(=O)(=O)N(C)c3ccccc3)cc2)o1	-2%	?	0%	4%	-33%
O=C(NC(=S)Nc1cccc2cccnc12)c1ccccc1	4.5µM*	?	26%	-2%	4%
COc1ccc(S(=O)(=O)Nc2ccc3c(c2)C(=O)N([C@H](C)CO)C[C@H](C)[C@H](CN(C)Cc2ccc(C(=O)O)cc2)O3)cc1	-1%	-9%	1%	-1%	0%
CNCCOc1ccccc1C(C)(C)C	0%	16%	0%	?	-10%
O=C1OC(Nc2nc(-c3ccc(F)cc3)cs2)c2ccccc21 (stereo unspecified)	?	?	11µM*	?	-40%
O=C(Nc1ccc(S(=O)(=O)N2CCCCC2)cc1)C1CC(=O)N(c2ccc(Cl)cc2)C1 (stereo unspecified)	1%	23µM*	?	?	-7%
